# Compound activity (PubChem BioAssay)
# Hits are enriched below; roughly 8.1% of the tested compounds scored in any of these assays.
# SW480 rereplic – A quantitative high throughput screen for small molecules that induce DNA re-replication in SW480 colon adenocarcinoma cells. SW480 DNA re-replication, Hoechst DNA content imaging, 48 h. Potency, µM (titrated, usually from 46.1 µM), for the others: at the highest dose re-replication activation, hits mostly activators. actives 1.8% (n = 340,000). AID 624297, 2012; further: % of control where 0% means no effect; nearly all actives have a fitted effect of over 55% in size
#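 Quantitative HTS format with DMSO vehicle controls; 48 hr drug incubation at 37 C, then 40 min Hoechst staining and scanning imager measurement at 405 nm excitation.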
# MCF10A rereplic – A quantitative high throughput screen for small molecules that induce DNA re-replication in MCF 10a normal breast cells; MCF 10A DNA re-replication, Hoechst nuclear intensity, 48 h; Potency, µM (top dose mostly 46.1 µM), for inactives: at the top dose activity, positive = re-replication, usual class: activators; actives 2.9% (n = 350,000); AID 624296, 2012; further: % of control where 0% means no effect; nearly all actives have a fitted effect of over 50% in size
# KB-3-1 tox – qHTS assay for MDR1-selective chemotherapeutics: Primary screen using the parental adenocarcinoma cell KB-3-1; KB-3-1 viability, CellTiter-Glo ATP luminescence, 72 h; actives 1.4% (n = 400,000); Potency, µM (series often up to 46.1 µM), usual class: cytotoxic; AID 1347075, 2019; further: on the % scale 0 is the no-effect control and ±100 the full control effect; nearly all actives have a fitted effect of over 60% in size
#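 Parental KB-3-1 adenocarcinoma cells in phenol-red-free DMEM with 10% FBS were pin-treated with compounds at several concentrations, incubated 72 h at 37 °C, and viability read by CellTiter-Glo luminescence; concentration-effect curves were fitted after normalization.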
# ELG1 DNA repair – qHTS screen for small molecules that inhibit ELG1-dependent DNA repair in human embryonic kidney (HEK293T) cells expressing luciferase-tagged ELG1 | HEK293T ELG1-luciferase reporter, luminescence, 16 h; DNA damage induced by 5-fluorouridine | Potency, µM (top dose mostly 46.1 µM), inactives show at the top dose activity change, negative = inhibition, actives largely listed as inhibitors | actives 2.3% (n = 330,000) | AID 504467, 2011; further: on the % scale 0 is the no-effect control and ±100 the full control effect; nearly all actives have a fitted effect of over 55% in size
#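 Step one: seed 2,000 cells per well. Step two: pin-transfer compound or DMSO alongside 5-fluorouridine. Step three: incubate 16 hr, 37 °C, 5% CO2. Step four: add ONE-Glo, wait 30 min, read luminescence.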
# KB-V1 MDR tox – qHTS assay for MDR1-selective chemotherapeutics: Primary screen using the drug-selected MDR subline cells KB-V1. actives 3.4% (n = 400,000). Potency, µM (top dose mostly 46.1 µM), actives largely listed as cytotoxic. KB-V1 MDR cells viability, CellTiter-Glo, 72 h. AID 1347076, 2019; further: on the % scale 0 is the no-effect control and ±100 the full control effect; nearly all actives have a fitted effect of over 60% in size
#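 qHTS viability screen in drug-selected KB-V1 MDR cells: 72 h compound treatment at 37 degrees C, ATP luminescence end point.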
# * marks the source's active call; other numbers are inactive results; i = inactive; ? = inconclusive; . = not tested or not shown; ! = repeats disagree; [ ] = remark or other dose. The call rests on the fitted dose curve; in most records, active means well fitted curve in the direction sought with a large enough effect; inconclusive means small, poorly fitted or top-dose-only effect, or another doubt; inactive means no such curve, though single readings can be large; an effect the other way counts as inactive or inconclusive. Potency means the concentration at half of the fitted maximal effect.
SMILES,SW480 rereplic,MCF10A rereplic,KB-3-1 tox,ELG1 DNA repair,KB-V1 MDR tox
COc1cccc(-c2nn(C)c3sc(C(=O)NCCc4ccc(Cl)cc4)cc23)c1,.,.,i,.,i
CCc1nnc(NC(=O)CSc2nccn2-c2cccc(C)c2C)s1,?,?,?,9.2µM*,i
CC1C/C(=C/c2cccn2C)C(=O)/C(=C/c2cccn2C)C1 (configuration not stated),?,4.6µM*,i,?,i
O=C(Nc1nnc(-c2ccco2)o1)c1ccc(Cl)cc1,1%,?,?,?,?
Cc1nccc(-c2cccc(NC(=O)Nc3ccc(Cl)cc3)c2)n1,-10%,1%,i,-10%,i
COc1ccccc1NS(=O)(=O)c1cccc(NS(=O)(=O)c2cc(C(=O)O)ccc2OC)c1,-3%,0%,i,23%,?
COc1ccc(Nc2nc(-c3cccs3)nc3ccccc23)cc1,2%,16µM*,?,?,18µM*
Cn1c(=O)c2c(nc(NCc3ccccc3)n2Cc2ccc(Cl)c(Cl)c2)n(C)c1=O,.,.,?,.,18µM*
NC(=S)N=Nc1c(O)n(CCCl)c2ccc(Br)cc12,-6%,?,?,15µM*,?
CN(CC(=O)Nc1ccccc1Br)C(=O)CN1CCN(Cc2cccc(Cl)c2)CC1,0%,-7%,.,18µM*,.
O=C1OC(Cc2ccccc2)(c2ccccc2)c2ccccc21 (configuration not stated),.,.,i,.,?
O=C1/C(=C/c2ccccc2)CCc2ccc(Cl)nc21,?,?,i,.,21µM*
COc1cccc2sc(Nc3nc4ccc(NC(C)=O)cc4s3)nc12,?,3.3µM*,16µM*,?,i
Cn1c(=O)c2ccccc2n2c(CCl)nnc12,16µM*,?,?,-3%,?
Fc1ccc(NC(=S)Nc2ccccc2OC(F)F)cc1Cl,.,?,?,?,16µM*
Clc1cccc(-c2ccc(-c3nc4ccccn4c3NCc3ccccc3)cc2)c1,?,16µM*,i,?,i
CCc1nc2c(OCC3CCCCC3)cccn2c1N(C=O)Cc1ccc(OC)cc1,.,.,i,.,i
CCOC(=O)CCN(Cc1cccs1)S(=O)(=O)c1ccc(Cl)cc1,-7%,0%,i,-17%,15µM*
CCCCNc1c(-c2cccc(SC3CCCCC3)c2)nc2ccc(Cl)cn12,-4%,26µM*,?,?,?
CCCCCCCCCCCCCCCCCCN(CCCCCCCCCCCCCCCCCC)c1ccc(C=O)cc1,.,.,i,.,i
CC1(C)CC(=O)c2cc(C#N)c(=O)n(-c3ccc(Cl)cc3)c2C1,.,.,i,.,i
Cn1c(=O)c2c(nc(N3CCN(c4ccccn4)CC3)n2Cc2ccc(Cl)cc2Cl)n(C)c1=O,-6%,0%,i,15%,0.65µM*
CCCCNc1nc2ccccc2n1CC(=O)N1CCc2ccccc2C1,0%,-2%,i,?,10µM*
COc1ccc(C(=O)c2ccc(Br)cc2)c2ccccc12,-2%,7.3µM*,?,-2%,18µM*
COc1ccccc1NC(=O)c1oc2ccccc2c1NC(=O)c1cccc(OC)c1OC,.,.,12µM*,.,?
SMILES,SW480 rereplic,MCF10A rereplic,KB-3-1 tox,ELG1 DNA repair,KB-V1 MDR tox
O=C(O)Cn1nnc(-c2ccc(OCc3cccc(C(F)(F)F)c3)cc2)n1,.,.,i,.,i
Cc1ccc(Cc2c(C)nc3nc(SCC(=O)NCc4ccco4)nn3c2C)cc1,?,6.5µM*,4.6µM*,14%,8.2µM*
COc1ccc(OC)c(CNC(=O)C(C)n2nc(C)c3c(C)n(-c4ccccc4)nc3c2=O)c1 (configuration not stated),-21%,?,i,-15%,i
CCCCCCN1C[C@H](n2cc(C3CC3)nn2)[C@@H](O)C[C@@H]1c1ccc(Cl)cc1,.,.,i,.,i
CC(C)(C)NC(=O)C(c1cc2ccccc2o1)n1c(=O)c(-c2ccccc2)nc2ccccc21 (configuration not stated),.,.,i,.,i
CN(C)c1ccc(Cn2ccc3ccccc32)cc1,.,.,i,.,i
Cn1c(C(=O)OC(C(=O)NCc2ccco2)c2ccncc2)cc2sccc21 (configuration not stated),10%,3%,i,-5%,3.7µM*
O=C(NNC(=O)c1cccnc1SCc1cccc([N+](=O)[O-])c1)c1ccc(F)cc1,2%,10%,?,?,16µM*
Cc1ccc2c(c1)c1c(n2CC(O)Cn2nc(C)c(Br)c2C)CCCC1 (configuration not stated),9%,23µM*,?,-20%,21µM*
COc1cccc(NC(=O)CSc2nc3ccccc3c(=O)n2C)c1,1%,-1%,i,9.2µM*,?
Cc1cccc(/C=N/NC(=O)c2cc(-c3cccnc3)nc3ccccc23)c1,-5%,4%,i,4%,i
Cc1ccc(S(=O)(=O)N(C)CC(=O)Nc2ccccc2N2CCCC2)cc1,6%,-2%,i,-17%,i
Cc1cccc(C)c1NC(=O)C1c2ccccc2OCC(=O)N1C1CC1 (configuration not stated),.,.,i,.,i
O=C(NC1=NCCS1)c1cccc(S(=O)(=O)N2CCc3ccccc32)c1,?,-4%[9.22 µM],i,?,?
CNC(=O)c1cnn2c(C)cc(C)nc12,.,.,i,.,i
CSc1ccc2nnc(-c3cccc(F)c3)n2n1,-9%,0%,i,0%,13µM*
COc1ccccc1Cn1nnc2c(=O)[nH]c(C3CCN(C(=O)c4ccc(C)cc4)CC3)nc21,3%,-3%,i,23µM*,i
O=C(CSc1ccc2nnc(-c3cccc(F)c3)n2n1)NCc1ccco1,-4%,12%,i,-1%,16µM*
CCCCSc1ccc2nc(-c3ccc(C#N)cc3)cn2c1,-8%,?,i,?,i
N#C/C(=C(/O)COc1ccccc1)c1nc2ccccc2s1,?,?,?,?,i
Cc1nn(-c2ccccc2)c(N)c1N=Nc1cccnc1,-3%,-1%,i,?,i
Cc1ccc(S(=O)(=O)NN=Cc2ccco2)cc1,.,.,i,.,i
Cc1ccc(-c2nnc(SCC(=O)N/N=C/c3c(C)nn(-c4ccccc4)c3C)n2-c2ccccc2)cc1,?,?,?,?,15µM*
